High-throughput results deposited in PubChem BioAssay by ICCB-Longwood Screening Facility, Harvard Medical School.
Mtb MenB inh: inhibitors of Mycobacterium tuberculosis MenB enzyme; inhibition, % (no concentration beside the values); AID 540299; actives 0.43% (n = 100,000); P9WNP5; MenB enzyme assay, absorbance read-out; in the data active = inhibition above about 21%, passing the limit was not always enough
Mtb MbtI inh: blocks the Mycobacterium tuberculosis siderophore enzyme MbtI. AID 493033. actives 0.89% (n = 100,000). inhibition, % (test concentration not listed). purified MbtI enzyme, fluorescence intensity read-out; in the data active = inhibition mostly above about 56%, no sharp cut-off; inactive = mostly below about 77%
Polio RdRp inh: poliovirus RNA polymerase inhibition | poliovirus polymerase elongation, fluorescence polarization; hits give low values | % elongation, % (compound at 16.7 µg/mL) | actives 0.66% (n = 150,000); in the data active = % elongation below about 90%
Target sequence (P03300 1749-2209 limits assumed): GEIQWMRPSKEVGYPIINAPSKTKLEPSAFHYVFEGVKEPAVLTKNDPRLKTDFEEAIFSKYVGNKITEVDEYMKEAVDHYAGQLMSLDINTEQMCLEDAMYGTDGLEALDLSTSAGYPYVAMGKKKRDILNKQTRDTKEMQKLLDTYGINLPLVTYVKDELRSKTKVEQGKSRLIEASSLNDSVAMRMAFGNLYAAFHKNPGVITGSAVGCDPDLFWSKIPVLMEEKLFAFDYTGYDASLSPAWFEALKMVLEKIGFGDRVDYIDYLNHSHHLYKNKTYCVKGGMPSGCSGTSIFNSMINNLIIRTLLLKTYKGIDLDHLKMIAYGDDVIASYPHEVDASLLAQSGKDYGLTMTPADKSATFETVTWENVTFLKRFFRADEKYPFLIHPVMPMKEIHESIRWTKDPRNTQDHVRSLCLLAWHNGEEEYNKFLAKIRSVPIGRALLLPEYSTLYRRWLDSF
The depositor's hits bear a star; / = no result given; ! = not confirmed by another sample. The list is not random: actives were taken first. Their share in the collection is about 1.5%.

SMILES	Mtb MenB inh	Mtb MbtI inh	Polio RdRp inh
COc1ccc(CNCc2cccc(OC)c2)cc1	0	5	89*
COc1ccc(NC(=O)Cn2cc(C#N)c3ccccc32)cc1	-1	-11	99
O=C(Nc1nc2ccc(F)cc2s1)C1CCCC1	-21	-9	101
CCOC(=O)N1CCN(Cn2c(=S)sc3ccccc32)CC1	-37	89*	107
O=S1NN(c2ccccc2)S(=O)NN1c1ccccc1 (stereo unspecified)	-68	7	72*
CNC(=O)c1ccccc1-c1nc(-c2ccccc2OC)no1	-20	-5	101
O=C1C=CC(=O)N1c1ccccc1Br	/	99*	104
CC(=O)Nc1ccc(C(=O)OCC(N)=O)cc1	14	-1	103
COc1ccc2nc(-c3ccc(N)cc3)[nH]c2c1	22	86	103
CC1(O)CC(=O)N(c2ccccc2)O1 (stereo unspecified)	/	4	/
S=C(NCc1cccs1)N1CCN(c2ncccn2)CC1	-10	-5	99
Nc1ccccc1N1C(=O)c2ccccc2C1=O	-12	/	106
COc1ccc2c(c1)N(C)/C(=C1/SC(=Nc3ccc(C)cc3)N(C)C1=O)S2	-16	9	102
N#CC(C#N)=CNc1cccc(NC(=O)c2cccc(Cl)c2)n1	-3	-7	102
O=C1NC(=O)N(c2ccccc2)C(=O)/C1=C\c1ccc(C(=O)O)cc1	-29	14	101
Cc1[nH]c2ccccc2c1C=Nc1ccc(Cl)cc1C(=O)c1ccccc1	-26	/	103
CCc1ccc(CC(=S)N2CCOCC2)cc1	-18	4	104
CCOC(=O)CCc1c(CC(=O)OCC)c[nH]c1/C=N/O	-21	-9	50*
O=C(CN(Cc1ccco1)S(=O)(=O)c1ccccc1)Nc1ccccc1	0	5	104
O=C(CSC1=Nc2ccccc2C2CC=NN12)Nc1ccc2c(c1)CCC2 (stereo unspecified)	-124	17	3.0*
c1c(SSc2cn3c(n2)CCC3)nc2n1CCC2	-45	93*	99
CCN(CC)Cn1c(=S)oc2ccccc21	-25	11	102
Cc1cc(C)c(C#N)c(=S)[nH]1	-19	90*	101
O=c1[nH]c2cc(Br)cnc2[nH]1	-19	1	66*
N#CCCn1cc(/C=C2\N=C(c3ccccc3)OC2=O)c(-c2ccc(F)cc2)n1	7	-3	103
SMILES	Mtb MenB inh	Mtb MbtI inh	Polio RdRp inh
CS(=O)(=O)N1Cc2ccccc2CC1C(=O)OCC(=O)c1ccc[nH]1 (stereo unspecified)	-40	-11	102
CCn1c(SCC(=O)NC(=O)c2cccn2C)nnc1-c1cccs1	-1	-69	103
COc1ccccc1NS(=O)(=O)c1cccc(C(=O)Nn2cnnc2)c1	15	-5	72*
Cc1ccc(S(=O)(=O)c2[nH]c(-c3ccccc3)nc2SCCC(=O)O)cc1	/	/	110
CC1=C/C(=N\Nc2ccccc2Cl)CC1	-38	72*	100
O=S(=O)(c1cccc(CSc2nc3ccccc3s2)c1)N1CCOCC1	-21	-7	108
Cn1c(=O)c2ncnnc2n(C)c1=O	-22	-3	63*
Cc1ccc(O)c(C(=O)c2cnn3c(=S)[nH]nc3c2)c1	-18	43	71*
CC(C)OC1(O)C(=O)c2ccccc2C(=O)C1(O)OC(C)C (stereo unspecified)	-19	/	9.0*
CC(N=Cc1c(O)[nH]c2ccccc12)c1ccccc1 (stereo unspecified)	-11	6	102
CCN(Cc1ccncc1)Cn1c(=S)oc2ccccc21	-7	75*	102
CCN1CC(=O)N(c2ccccc2OC)C1=S	-16	/	105
CCCc1nnc(SCC(=O)N2c3ccccc3Sc3ccccc32)o1	-83	-4	101
NC1=NN=C(c2ccccc2)CS1	-57	65*	97
CCOc1ccccc1OCc1n[nH]c(=S)n1N	-25	35	101
O=C(NCCO)c1ccc2c(c1)OCCOCCOCCO2	-21	/	100
O=C1NC(=O)C(=C2CCCCC2)S1	-36	86*	105
O=c1[nH]nc2c3c(cccc13)-c1ccccc1-2	58*	1	99
CN(C)C=NC(=O)c1cccc(Br)c1	-10	14	110
CCOC(=O)C1=C(C)OC2(O)c3ccccc3C(=O)C12O (stereo unspecified)	15	-6	56*
O=C(CCN1c2ccccc2Sc2ccccc21)NC1=NCCS1	-9	-19	85*
CCOC(=O)c1cccc(NC(=O)Cc2ccc(NC(=O)N3CCCCc4ccccc43)cc2)c1	/	/	21*
O=c1[nH]c(NCCO)nc2ccccc12	-13	91	105
CN(C)C=NC(=S)c1sccc1CSc1ccc(Cl)cc1	-26	74*	106
NC(=S)NN=C1CCCCC1	-38	-3	101
SMILES	Mtb MenB inh	Mtb MbtI inh	Polio RdRp inh
CC(C)c1nnc(SCC(=O)Nc2ccc(Cl)cc2)n1N	3	89*	104
CCSC1(SCC)N=C(N)C2(C#N)C(c3cccc(OC)c3)C12C#N (stereo unspecified)	20	41	101
CCOC(=O)c1c(N)cc2[nH]c(=S)[nH]c(=O)c2c1-c1ccccc1	-34	/	100
O=c1c2ccccc2n2c(=O)[nH]nc2n1Cc1ccc(F)cc1	-6	3	98
Cc1ccc2o/c(=N\O)c(C(N)=O)cc2c1	-12	100*	100
COc1c(O)cc2c(c1O)C1OC(CO)C(O)C(O)C1OC2=O (stereo unspecified)	43*	3	99
COC(=O)c1ccc(N2C(=O)Cc3c2nc(N)c2c(N)nc(N(C)C(C)C)c(C#N)c32)cc1	-4	-32	106
CCc1sc(-c2nnc(CN3CCN(S(=O)(=O)c4ccc5c(c4)CCC5)CC3)o2)cc1C	-20	7	105
COc1cc(/C=C2\SC(=O)NC2=S)ccc1O	-97	79*	86
O=C1NC2(CCCC2)Cc2ccccc21	7	0	102
CCC(=O)Nc1sc(CC#N)nc1-c1ccc(C)cc1	12	76	119
Cc1cccc(C(N)=S)c1	-17	62*	98
O=C(CCCC(=O)n1nnc2ccccc21)Oc1ccccc1F	1	/	103
S=C1CSc2ccccc2N1	-13	78*	92
CC1CC(C)(C)OC(CN2CCCCC2)O1 (stereo unspecified)	-5	6	101
c1ccc(CSC2=NCCS2)cc1	/	-9	/
CCOC(=O)c1cc(C)[nH]c(=S)c1C#N	-88	/	105
COc1ccc(C(c2ccc3cccnc3c2O)N2CCCC2)cc1 (stereo unspecified)	/	/	100
COc1ccc(Cl)cc1NC1=NCC(C)S1 (stereo unspecified)	-27	-10	103
Cc1ccc(C2=CC(=O)C=CC2=O)cc1	16	92	104
O=C(O)CN1Cc2ccccc2C1	-13	-3	102
Cc1occc1C(=O)N=Nc1cc(C(C)(C)C)c(O)c(C(C)(C)C)c1	-42	-22	99
Cc1cccc(OCc2nc(-c3ccc(C(F)(F)F)cc3)no2)c1C	-30	-11	102
